The text below walks through data of the supplement of paper PMC7156485.

Common to all, as to settings: concentration: 10 µM; 24 h
For assay [1], the system named is HCC1569. Briefly: cell number relative to DMSO (% of DMSO); higher = more cells (less growth inhibition / toxicity). Summed up: (§1)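 In 384-well plates holding 800 HCC1569 or TDF cells per well in RPMI with 10% FBS, compounds were tested at 10 µM for 24 h at 37 °C in triplicate. Fixation used 3.7% formaldehyde. Staining used a rabbit anti-H1.0 antibody with an AlexaFluor 647 secondary, plus DAPI. Each value, H1.0 nuclear intensity or cell number, is a median of replicates shown as percent of the plate control, and HCC1569 values were smoothed for positional effects.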

The test system of assay [2] is TDF. The description is as above. In a few lines: as §1
Assay [3] deals with TDF. Briefly: H1.0 immunofluorescence intensity relative to DMSO (% of DMSO); higher = stronger H1.0 induction, active = 120 or more. In a few lines:
as §1

The test system of assay [4] is HCC1569. Briefly: H1.0 immunofluorescence intensity relative to DMSO (% of DMSO); higher = stronger H1.0 induction, active = 140 or more. Summed up:
as §1

± gives the standard deviation of the averaged measurements.
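For H1.0 immunofluorescence intensity relative to DMSO in this document: TDF is a line of transformed human dermal fibroblasts of mesenchymal origin.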
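For cell number relative to DMSO in this document: TDF denotes transformed human dermal fibroblasts of mesenchymal origin.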

For the compound `NC(=O)N1C(=O)/C(=C(\O)c2cccs2)c2cc(Cl)ccc21`, the cell number is 101 in assay [1] and 104 in assay [2]. Also, the H1.0 immunofluorescence intensity in assay [3] was 94.8 (inactive); in assay [4], 106 (inactive).

Regarding `CCCCCC(O)C=CC=CCC=CCCCCC(=O)O` (stereo not drawn), the cell number in assay [1] worked out at 103; in assay [2], 97.9. The H1.0 immunofluorescence intensity in assay [3] was 97.2 (inactive); in assay [4] it was 101 (inactive).

With `COc1ccccc1N1CCN(CCCCNC(=O)c2ccc3ccccc3c2)CC1` [N-{4-[4-(2-methoxyphenyl)-1-piperazinyl]butyl}-2-naphthamide], the cell number in assay [1] is 96.6; in assay [2], 98.1. Besides, the values for the H1.0 immunofluorescence intensity in assay [3] and in assay [4] were 96.7 (inactive) and 114 (inactive), respectively.

Regarding `Cl.FC(F)(F)c1cc(COC2CCCNC2c2ccccc2)cc(C(F)(F)F)c1` [L-733,060 hydrochloride], the cell number came out at 91.2 in assay [1] and 91.3 in assay [2]. In addition, the H1.0 immunofluorescence intensity in assay [3] was 108 (inactive); in assay [4], 118 (inactive).

Regarding `CC(C)CC(NC(=O)C(COC(C)(C)C)NC(=O)C(Cc1ccc(O)cc1)NC(=O)C(CO)NC(=O)C(Cc1c[nH]c2ccccc12)NC(=O)C(Cc1cnc[nH]1)NC(=O)C1CCC(=O)N1)C(=O)NC(CCCN=C(N)N)C(=O)N1CCCC1C(=O)NNC(N)=O` (stereo not drawn) [Goserelin], the cell number in assay [1] stood at 100; in assay [2], 105. For the same compound, the H1.0 immunofluorescence intensity in assay [3] was 94.5 (inactive); in assay [4], 103 (inactive).

`Cl.NC1C=CC=C(C(=O)O)C1` (stereo not drawn) [Gabaculine hydrochloride]: the cell number in assay [1] is 103; in assay [2] it was 108. The figures for the H1.0 immunofluorescence intensity in assay [3] and in assay [4] were 102 (inactive) and 105 (inactive), respectively.

With `C=CCc1ccc(O)c(-c2ccc(O)c(CC=C)c2)c1` [Honokiol], the cell number is 100 in assay [1] and 107 in assay [2]. Also, the H1.0 immunofluorescence intensity is 81 (inactive) in assay [3] and 101 (inactive) in assay [4].

As to `N#CCNC(=O)c1ccc(-c2ccnc(Nc3ccc(N4CCOCC4)cc3)n2)cc1`, the cell number turned out to be 64.8 in assay [1] and 36.1 in assay [2]. Further, the H1.0 immunofluorescence intensity in assay [3] was 132 (active); in assay [4], 127 (inactive).

With `COc1cc(CNC(=O)CCCCCCC(C)C)ccc1O` [Dihydrocapsaicin], the cell number in assay [1] was 96.7; in assay [2] it was 101. Also, the H1.0 immunofluorescence intensity in assay [3] was 91.1 (inactive); in assay [4], 97 (inactive).

Take `CNC(=O)c1cc(Oc2ccc(NC(=O)Nc3ccc(Cl)c(C(F)(F)F)c3)cc2)ccn1` [Sorafenib]: the cell number in assay [1] is 45.9; in assay [2], 21.5. The H1.0 immunofluorescence intensity is 108 (inactive) in assay [3] and 68.6 (inactive) in assay [4].

Take `CCCCCOc1ccccc1C(O)CC#CCCCC(=O)OC` (stereo not drawn): the cell number in assay [1] stood at 103; in assay [2], 106. Further, the H1.0 immunofluorescence intensity in assay [3] is 93 (inactive); in assay [4], 89.2 (inactive).

`O=C(Nc1ccc([N+](=O)[O-])cc1Cl)c1cc(Cl)ccc1O` [Niclosamide]: the cell number in assay [1] was determined as 70; in assay [2] it was 78.1. Besides, the H1.0 immunofluorescence intensity in assay [3] is 104 (inactive); in assay [4], 120 (inactive).

With `CC(=O)O.NC(=NCCCC(N)C(=O)O)NO` [NG-Hydroxy-L-arginine acetate], the cell number in assay [1] was 97.8; in assay [2], 107. For the same compound, the H1.0 immunofluorescence intensity was 91.4 (inactive) in assay [3] and 89.2 (inactive) in assay [4].

On to `N=c1nc(N2CCCCC2)cc(N)n1O` [Minoxidil], for which the cell number in assay [1] was determined as 99.9 ± 3.1; in assay [2] it was 105 ± 3.1. Besides, the H1.0 immunofluorescence intensity is 92 (inactive) in assay [3] and 103 (inactive) in assay [4].

Consider `Cc1c(C)c2c(c(C)c1O)CCC(C)(COc1ccc(CC3SC(=O)NC3=O)cc1)O2` (stereo not drawn) [Troglitazone], for which the cell number came to 99.8 in assay [1] and 93.8 in assay [2]. Also, the H1.0 immunofluorescence intensity in assay [3] was 101 (inactive); in assay [4] it was 103 (inactive).

Consider `Cc1cc(C)c(C=C2C(=O)Nc3ccccc32)[nH]1` [VEGF Receptor 2 Kinase Inhibitor III], for which the cell number in assay [1] was determined as 100; in assay [2], 105. Besides, the H1.0 immunofluorescence intensity in assay [3] is 91.1 (inactive); in assay [4], 108 (inactive).

For the compound `COc1c2ccoc2cc2oc(C)cc(=O)c12` [Visnagin], the cell number was determined as 103 in assay [1] and 102 in assay [2]. In addition, the H1.0 immunofluorescence intensity was 94.7 (inactive) in assay [3] and 82.3 (inactive) in assay [4].

`CC1OC(Oc2c(-c3cc(O)c(O)c(O)c3)oc3cc(O)cc(O)c3c2=O)C(O)C(O)C1O` (stereo not drawn) [Myricitrin]: the cell number came to 103 in assay [1] and 101 in assay [2]. The H1.0 immunofluorescence intensity in assay [3] was 94.8 (inactive); in assay [4], 83.5 (inactive).

Turning to `CCCCC1=NC2(CCCC2)C(=O)N1Cc1ccc(-c2ccccc2-c2nn[nH]n2)cc1`, the cell number in assay [1] was 101; in assay [2], 99.3. The figures for the H1.0 immunofluorescence intensity in assay [3] and in assay [4] were 101 (inactive) and 88.4 (inactive), respectively.

`CCCCCC=CCC=CCC=CCC=CCCCCCC(=O)O` [7(Z), 10(Z), 13(Z), 16(Z)-Ocosatetraenoic Acid]: the cell number in assay [1] was determined as 100; in assay [2] it was 114. Moreover, the figures for the H1.0 immunofluorescence intensity in assay [3] and in assay [4] were 89.2 (inactive) and 106 (inactive), respectively.

In the case of `CCNC1CC(C)S(=O)(=O)c2sc(S(N)(=O)=O)cc21.Cl` (stereo not drawn) [Dorzolamide.HCl], the cell number was found to be 97 in assay [1] and 87.9 in assay [2]. The H1.0 immunofluorescence intensity was 100 (inactive) in assay [3] and 95.5 (inactive) in assay [4].

Consider `NC(Cc1cccc(-c2ccccc2CP(=O)(O)O)c1)C(=O)O` (stereo not drawn) [Phenylbenzene-omega-phosphono-alpha-amino acid], for which the cell number in assay [1] is 99.4; in assay [2] it was 104. Besides, the H1.0 immunofluorescence intensity in assay [3] was 89.5 (inactive); in assay [4] it was 105 (inactive).
